Test results published in PubChem BioAssay (EPA / NIEHS).
The source made the active and inactive calls. The calls were made as follows, unless noted: active = hit-call score of the fitted dose curve at least 0.9, where 1 is the maximum; inactive = score below 0.9.

Molecular target: Estrogen receptor beta (Homo sapiens) (UniProt Q92731)
Test: OT_ER_ERbERb_1440: Odyssey Thera (OT) 24-hour HEK293T Protein-Complementation Assay for Estrogen Receptor-beta/-beta Homodimer (AID 2283380; active = hit-call score of the fitted dose curve at least 0.9, where 1 is the maximum;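 also: fluorescence gain from ER beta LBD homodimer complementation read by laser scanning cytometry; scored as signal increase over DMSO baseline for both agonists and antagonists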)
In short: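 Fluorescence increase, nuclear for agonists or whole-cell for antagonists, relative to DMSO vehicle, quantified by laser scanning cytometer after fixation and Draq5 staining. Readout from 24 h treatment of HEK293T cells carrying complementation-paired ER beta LBD (aa 310-547).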

Chain of Estrogen receptor beta (Homo sapiens) (Q92731 whole entry, looked up, the tested form may be a part): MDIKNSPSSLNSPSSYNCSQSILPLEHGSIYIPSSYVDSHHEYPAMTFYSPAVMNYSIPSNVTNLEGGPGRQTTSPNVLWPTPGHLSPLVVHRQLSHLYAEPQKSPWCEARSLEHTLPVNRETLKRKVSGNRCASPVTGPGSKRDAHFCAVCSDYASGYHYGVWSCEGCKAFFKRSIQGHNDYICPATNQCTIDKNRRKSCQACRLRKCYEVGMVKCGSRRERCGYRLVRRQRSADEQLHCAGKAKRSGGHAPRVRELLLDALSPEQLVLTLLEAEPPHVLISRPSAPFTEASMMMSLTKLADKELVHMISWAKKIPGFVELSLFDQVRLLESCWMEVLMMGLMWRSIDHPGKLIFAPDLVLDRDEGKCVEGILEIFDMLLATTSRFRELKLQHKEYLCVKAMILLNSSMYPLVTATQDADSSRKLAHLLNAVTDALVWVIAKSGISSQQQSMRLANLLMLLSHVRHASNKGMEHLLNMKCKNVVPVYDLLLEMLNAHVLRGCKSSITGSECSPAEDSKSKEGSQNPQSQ

Row | Compound | outcome | AC50
1 | COCc1nnc(-c2ccc[n+]([O-])c2)n1-c1c(Cl)c(Cl)cc2[nH]c(=O)c(=O)[nH]c12 | inactive | 
2 | O=C(O)[C@H](O)[C@@H](O)C(=O)O | inactive | 
3 | CCCCCCCCCCCCCCO | inactive | 
4 | CCc1cccc(CC)c1N | inactive | 
5 | NC(=O)NN=Cc1ccc([N+](=O)[O-])o1 | inactive | 
6 | OCC(CO)(CO)CO | inactive | 
7 | C[C@@H](Oc1ccc(CNC(=O)c2cccnc2Oc2ccc3c(c2)OCO3)c(F)c1)C(=O)O | inactive | 
8 | NC(N)=O | inactive | 
9 | CC(C)CC(C)O (centres undefined) | inactive | 
10 | OC(Cn1cncn1)(Cn1cncn1)c1ccc(F)cc1F | inactive | 
11 | O=C(O)CO | inactive | 
12 | Cc1ncc([C@@H](CCCCCCc2ccc3c(n2)NCCC3)CC(=O)O)cn1 | inactive | 
13 | CCCCCCOC(=O)CC(CC(=O)OCCCCCC)(OC(=O)CCC)C(=O)OCCCCCC | inactive | 
14 | CCCCCCCC1CCC(=O)O1 (centres undefined) | inactive | 
15 | OC[C@H]1O[C@@](CO)(O[C@H]2O[C@H](CO)[C@@H](O)[C@H](O)[C@H]2O)[C@@H](O)[C@@H]1O | inactive | 
16 | CCCc1ccccc1 | inactive | 
17 | NNC(=O)c1ccncc1 | inactive | 
18 | O=S1(=O)CCCO1 |  | 17.5 µM (active)
19 | NC(=O)N(O)[C@@H]1COc2cc(OCc3ccccc3)ccc21 | inactive | 
20 | O=C1CN(N=Cc2ccc([N+](=O)[O-])o2)C(=O)N1 | inactive | 
21 | O=C(O)c1ccc2c(c1)nc(C(=O)NC1CCN(C3CC3)CC1)n2Cc1cc(-c2ccc(Cl)s2)on1 | inactive | 
22 | CCOc1ccc2[nH]cc(C(=O)NCc3ccccc3)c(=O)c2n1 | inactive | 
23 | CCCCCCCC/C=C\CCCCCCCC(=O)OC[C@@H](O)[C@H]1OC[C@H](O)[C@H]1O | inactive | 
24 | Cn1cc[nH]c1=S | inactive | 
25 | CCCCN1C(=O)[C@@H]([C@H](O)C2CCCCC2)NC(=O)C12CCN(Cc1ccc(Oc3ccc(C(=O)O)cc3)cc1)CC2 | inactive | 

Molecular target: Estrogen receptor (Homo sapiens) (UniProt P03372)
Test: OT_ERa_GFPERaERE_0480: Odyssey Thera (OT) 8-hour HeLa Transcription Induction Assay for Estrogen Receptor (AID 2283381)
In short: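 GFP-ERE reporter, HeLa, 8 h exposure. Readout: fluorescence microscopy, high-content image analysis. Fit direction positive vs DMSO negative control.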

Chain of Estrogen receptor (Homo sapiens) (P03372 whole entry, looked up): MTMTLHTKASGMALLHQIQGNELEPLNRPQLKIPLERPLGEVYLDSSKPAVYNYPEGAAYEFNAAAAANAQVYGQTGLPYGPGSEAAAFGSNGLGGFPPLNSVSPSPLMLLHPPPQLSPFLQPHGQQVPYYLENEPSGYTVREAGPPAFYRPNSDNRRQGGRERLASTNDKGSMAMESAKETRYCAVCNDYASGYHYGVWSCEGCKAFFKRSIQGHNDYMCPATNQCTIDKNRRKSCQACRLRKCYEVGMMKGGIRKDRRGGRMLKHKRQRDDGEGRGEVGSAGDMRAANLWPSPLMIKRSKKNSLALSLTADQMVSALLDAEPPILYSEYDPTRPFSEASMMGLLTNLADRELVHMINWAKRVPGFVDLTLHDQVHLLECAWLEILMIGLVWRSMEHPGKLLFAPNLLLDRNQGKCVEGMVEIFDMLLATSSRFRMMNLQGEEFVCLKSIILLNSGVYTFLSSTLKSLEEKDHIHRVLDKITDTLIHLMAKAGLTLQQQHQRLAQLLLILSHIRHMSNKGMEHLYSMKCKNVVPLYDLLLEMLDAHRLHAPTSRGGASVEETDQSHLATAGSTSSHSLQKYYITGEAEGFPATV

Row | Compound | outcome
26 | COCc1nnc(-c2ccc[n+]([O-])c2)n1-c1c(Cl)c(Cl)cc2[nH]c(=O)c(=O)[nH]c12 | inactive
27 | O=C(O)[C@H](O)[C@@H](O)C(=O)O | inactive
28 | CCCCCCCCCCCCCCO | inactive
29 | CCc1cccc(CC)c1N | inactive
30 | NC(=O)NN=Cc1ccc([N+](=O)[O-])o1 | inactive
31 | CCCCCOC(C)=O | inactive
32 | O=c1[nH]cnc2c1ncn2[C@H]1CC[C@@H](CO)O1 | inactive
33 | OCC(CO)(CO)CO | inactive
34 | C[C@@H](Oc1ccc(CNC(=O)c2cccnc2Oc2ccc3c(c2)OCO3)c(F)c1)C(=O)O | inactive
35 | NC(N)=O | inactive
36 | c1ccc2ncccc2c1 | inactive
37 | CC(C)CC(C)O (centres undefined) | inactive
38 | OC(Cn1cncn1)(Cn1cncn1)c1ccc(F)cc1F | inactive
39 | CC(=O)c1ccccc1 | inactive
40 | O=C(O)CO | inactive
41 | O=C(O)c1cccc(C(=O)O)c1 | inactive
42 | Cc1ncc([C@@H](CCCCCCc2ccc3c(n2)NCCC3)CC(=O)O)cn1 | inactive

Row | Compound | outcome
43 | C=CN1CCCC1=O | inactive
44 | CCCCOC(=O)c1ccccc1 | inactive
45 | CC1(C)C(=O)N(Cl)C(=O)N1Cl | inactive
46 | CCCCCCOC(=O)CC(CC(=O)OCCCCCC)(OC(=O)CCC)C(=O)OCCCCCC | inactive
47 | CCCCCCCC1CCC(=O)O1 (centres undefined) | inactive
48 | OC[C@H]1O[C@@](CO)(O[C@H]2O[C@H](CO)[C@@H](O)[C@H](O)[C@H]2O)[C@@H](O)[C@@H]1O | inactive
49 | CCCc1ccccc1 | inactive
50 | NNC(=O)c1ccncc1 | inactive
51 | O=S1(=O)CCCO1 | inactive
52 | NC(=O)N(O)[C@@H]1COc2cc(OCc3ccccc3)ccc21 | inactive
53 | OCCNCCO | inactive
54 | O=C1CN(N=Cc2ccc([N+](=O)[O-])o2)C(=O)N1 | inactive
55 | O=C(O)c1ccc2c(c1)nc(C(=O)NC1CCN(C3CC3)CC1)n2Cc1cc(-c2ccc(Cl)s2)on1 | inactive
56 | CCOc1ccc2[nH]cc(C(=O)NCc3ccccc3)c(=O)c2n1 | inactive
57 | CCCCCCCC/C=C\CCCCCCCC(=O)OC[C@@H](O)[C@H]1OC[C@H](O)[C@H]1O | inactive
58 | Cn1cc[nH]c1=S | inactive
59 | CCCCN1C(=O)[C@@H]([C@H](O)C2CCCCC2)NC(=O)C12CCN(Cc1ccc(Oc3ccc(C(=O)O)cc3)cc1)CC2 | inactive
